From the supplement of paper PMC7393113
Values joined by “and” are separate entries in the source; they are usually repeats but may differ in a detail not shown here. Identical values can stand only once. ± gives the standard deviation of the averaged measurements.

Test system: iBMDM (immortalised mouse bone-marrow-derived macrophages), LPS-stimulated
Assay: mitochondrial superoxide (MitoSOX fluorescence) fold increase over unstimulated control; higher = more LPS-induced mitochondrial ROS (less inhibition)
Conditions: inhibitor concentration: 500 nM; LPS: 100 ng/ml; time after LPS: 4 h
Procedure, shortened: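 Values are fold induction of mitochondrial superoxide relative to untreated macrophages, as a mean of replicates. Immortalised mouse bone-marrow-derived macrophages, seeded in triplicate in black 96-well plates, spent 20 h in phenol-red-free 1% FCS/DMEM before a 30 min pretreatment with kinase inhibitors (500 nM). After 10 min loading with 1 μM MitoSox, cells received LPS (100 ng/ml), and fluorescence (510/580 nm) was measured every 60 min for 4 h.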

Compound | mitochondrial superoxide
N#CC1(c2ccc(NC(=O)c3cccnc3NCc3ccncc3)cc2)CCCC1 [Apatinib] | 1.36 ± 0.018
Cc1cc2c(F)c(Oc3ncnn4cc(OC[C@@H](C)O)c(C)c34)ccc2[nH]1 | 1.53 ± 0.14
Cc1ccc(C(=O)Nc2ccc(CN3CCN(C)CC3)c(C(F)(F)F)c2)cc1C#Cc1cnc2cccnn12 | 1.23 ± 0.048
Cc1[nH]c(/C=C2\C(=O)Nc3ccc(S(=O)(=O)N(C)c4cccc(Cl)c4)cc32)c(C)c1C(=O)N1CCN(C)CC1 | 1.67 ± 0.27
CN(c1ncccc1CNc1nc(Nc2ccc3c(c2)CC(=O)N3)ncc1C(F)(F)F)S(C)(=O)=O | 1.63 and 1.11
COc1cc2c(N3CCN(C(=O)Nc4ccc(OC(C)C)cc4)CC3)ncnc2cc1OCCCN1CCCCC1 [Tandutinib (MLN518)] | 1.72 ± 0.062
Cc1[nH]c(/C=C2\C(=O)Nc3ccc(S(=O)(=O)Cc4c(Cl)cccc4Cl)cc32)c(C)c1C(=O)N1CCC[C@@H]1CN1CCCC1 | 1.77 ± 0.028
C#Cc1cccc(Nc2ncnc3cc(OC)c(OCCCCCCC(=O)NO)cc23)c1 | 1.22 ± 0.051
CCC[C@H](NC(=O)/C(C#N)=C/c1cccc(Br)n1)c1ccccc1 [Degrasyn (WP1130)] | 1.48 ± 0.038
Cc1ccc(-n2nc(C(C)(C)C)cc2NC(=O)Nc2ccc(OCCN3CCOCC3)c3ccccc23)cc1 [BIRB 796 (Doramapimod)] | 1.22 ± 0.032
CNC(=O)c1nn(C)c2c1C(C)(C)Cc1cnc(Nc3ccc(N4CCN(C)CC4)cc3)nc1-2 | 1.64 ± 0.064
COc1cc2ncnc(Nc3ccc(F)c(Cl)c3)c2cc1OCCCN1CCOCC1 [Gefitinib (ZD1839)] | 1.77 ± 0.025
